From PubChem BioAssay (NCI)
About 83,000 compounds went through this panel and 20% of them were active in at least one assay; those are over-represented in the sample as a whole.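 Values shown are percent growth following 48 h exposure of cells in 96-well plates to a single concentration of compound; below 10 was considered active.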 Unmarked numbers belong to inactive results. Activity calls are given as the source filed them.

Tests used:
Test in all cases: NCI-60 one-dose screen, 48 h (100 = growth as untreated, 0 = no growth, -100 = all killed)
Settings in all cases: 10 µM unless noted
[1] = tested on: T-47D breast
[2] = tested on: BT-549 breast
[3] = tested on: MDA-MB-435 melanoma
[4] = tested on: SW-620 colon
[5] = tested on: MCF7 breast
[6] = tested on: HCT-116 colon
[7] = tested on: HCC-2998 colon
[8] = tested on: KM12 colon

SMILES	growth [1]	growth [2]	growth [3]	growth [4]	growth [5]	growth [6]	growth [7]	growth [8]
O=C(/C=C/c1ccc([N+](=O)[O-])o1)NNC(=O)c1cc2ccccc2cc1O	2.44% (active)	-4.88% (active)	-13.3% (active)	-5.85% (active)	32.9%	-100% (active)	-18.4% (active)	11.6%
COc1ccc(C2CC(c3ccc(Nc4nc(Nc5ccc(F)cc5)nc(Nc5ccc(Cl)cc5)n4)cc3)=NN2C(C)=O)cc1 (stereo not drawn)	72.5%	143%	97.1%	109%	105%	94.6%	99.7%	135%
C=CCc1cc(C)ccc1NC(C(=O)NCC(=O)OC)c1ccccc1 (stereo not drawn)	77.2%	93.7%	101%	117%	89.8%	101%	98.7%	99.4%
O=C(Cc1ccc2c(c1)OCCO2)Nc1nc2ccc(F)cc2s1	93.6%	89.6%	104%	104%	92.2%	101%	122%	108%
C#C[C@]1(O)CC[C@H]2[C@@H]3CC=C4c5sc(Nc6ccccc6)nc5CC[C@]4(C)[C@H]3CC[C@@]21C	28.6%	19.9%	34.4%	3.04% (active)	8.14% (active)	-33.3% (active)	45.3%	13.1%
O=C(N/N=C/[C@@H](O)[C@H](O)[C@H](O)CO)c1ccc(NC(=O)c2cccnc2)cc1	96.1%	99%	104%	98.9%	92.6%	103%	117%	102%
CN(C)c1ccc(/C=N\Nc2cc(=O)[nH]c3ccc(Cl)cc23)cc1	81.7%	85.5%	105%	86%	81%	88.4%	104%	104%
O=C1CSC(c2c(Cl)cccc2Cl)N1c1nc(Cl)cc(=O)[nH]1 (stereo not drawn)	104%	228%	111%	102%	107%	103%	102%	112%
COc1cc(Nc2nc(NCCN)nc3cc[nH]c(=O)c23)cc(OC)c1	122%	66.7%	69.6%	64.2%	77.2%	46.6%	79.3%	76%
COc1cc(C(=O)N/N=C/c2cc3cc(OCc4ccccc4)ccc3nc2OC)cc(OC)c1OC	54.3%	73.4%	88.3%	91.6%	78.4%	85.7%	96.7%	96.2%
Cc1cc(Cl)ccc1NS(=O)(=O)c1ccc(-c2cnc(C3CC3)o2)cc1	49.6%	11.5%	-36.4% (active)	21.9%	12.7%	12.9%	15.9%	15.5%
O=C(Nc1nc2ccc(F)cc2s1)c1cccnc1Nc1ccc(Cl)cc1Cl	0.802% (active)	-9.44% (active)	26.3%	20.2%	13%	11%	8.35% (active)	9.49% (active)
COC(=O)c1ccc2[nH]c(O)c(C(=Nc3ccc(N(C)C(=O)CN4CCN(C)CC4)cc3)c3ccccc3)c2c1	59.8%	11.2%	27.2%	6.45% (active)	27.6%	6.52% (active)	25.7%	13.9%
Cc1ccc2nc(NC(=O)CSc3nc(Cl)c(C#N)c(-c4ccccc4)n3)sc2c1	89.1%	103%	98.8%	103%	91.7%	102%	108%	110%
N#Cc1c(-c2ccccc2)nc(SCC(=O)Nc2nc(-c3ccc(Cl)cc3)cs2)[nH]c1=O	81.8%	93.6%	99.6%	113%	91.7%	81.8%	81.5%	103%
O=[N+]([O-])c1ccccc1NCSc1ccc(Cl)cc1	93.3%	69.2%	93.8%	101%	91.9%	83.8%	84.3%	79.2%

SMILES	growth [1]	growth [2]	growth [3]	growth [4]	growth [5]	growth [6]	growth [7]	growth [8]
COc1ccc(/C=N/Nc2cc(=O)[nH]c3ccc(C)cc23)cc1	70.7%	88.3%	102%	96.8%	78.1%	83.1%	99.2%	105%
OC(COc1ccccc1Cl)CN1CCN(c2cccc(Cl)c2)CC1 (stereo not drawn)	109%	95.5%	109%	110%	93.8%	98.3%	114%	104%
NCCOc1ncccc1/C=C1\C2C=CC=CC2C2C=CC(F)=CC12 (stereo not drawn)	33.1%	84.7%	63.4%	13.3%	11.8%	22.2%	4.37% (active)	29%
CC1=C([Se]CC(OC(=O)[C@@H](CSSC(C)(C)C)NC(=O)OC(C)(C)C)C(=O)NC(C)(C)C)C(=O)c2ccccc2C1=O (stereo partly drawn)	-50.3% (active)	-97.8% (active)	-91.2% (active)	-83.3% (active)	-25.9% (active)	-73.8% (active)	-93.5% (active)	-97.7% (active)
COc1ccc(C2C(N)=NNC2c2cccc(O)c2)cc1 (stereo not drawn)	101%	87.5%	100%	109%	96.6%	104%	122%	92.8%
COc1cccc(/C=C2\C=C(c3ccccc3)N(Cc3ccccc3)C2=O)c1	59.8%	69.7%	-32.3% (active)	43.5%	32.5%	48.3%	66.6%	53.4%
COc1cc(C(=O)c2cnc(-c3cccc4[nH]ccc34)[nH]2)cc(OC)c1OC	70.6%	40.2%	-34.8% (active)	19.7%	22.4%	-8.06% (active)	20.9%	4.18% (active)
O=c1ccc(N=Nc2ccccc2)ccc1Cl	42.4%	135%	40.6%	-3.18% (active)	17.6%	13.7%	35%	74.6%
NCCNc1nc2ccccc2c2c(=O)c3cccc(F)c3sc12	70.7%	98.5%	58.5%	17.7%	45.1%	15.1%	15.5%	34.3%
c1ccc(Cc2nn3cc(-c4ccccc4)nc3s2)cc1	87.6%	102%	114%	109%	87.2%	78.9%	103%	96.5%
COc1cc2cc(Oc3ccc(NC(=O)Nc4ccc(F)c(C(F)(F)F)c4)cc3)c(C)nc2cc1OCCN1CCOCC1	21.8%	40.3%	16.5%	15.5%	3.62% (active)	9.66% (active)	44.9%	11.2%
CCc1ccc(Oc2c(-c3ccc(OCCc4cccc(C(F)(F)F)c4)cc3O)n[nH]c2C(F)(F)F)cc1	6.59% (active)	86.5%	27.1%	14.7%	27.8%	0% (active)	89.4%	46.4%
OC(COc1ccccc1)CN1CCN(c2ccc(Cl)cc2)CC1 (stereo not drawn)	102%	101%	121%	98.7%	102%	92.6%	109%	98%
Cc1nc(/N=C(\N)NC(=O)Nc2ccccc2Cl)sc1C	34.7%	69.3%	-25.6% (active)	36.3%	23.6%	28.5%	33.4%	40.3%
Clc1ccc(C(/C=C/c2sc(Cl)nc2Cl)=N/Nc2cc(Cl)cc(Cl)c2)cc1	98.2%	115%	101%	106%	100%	106%	112%	105%
